# Assay results: PubChem BioAssay (NCATS)
# Several values for one entry are separate records, joined by “and”; a condition that tells them apart may be missing. Equal values may be shown once. Results filed as inconclusive are left out. Values without a mark were called inactive. Activity calls are given as the source filed them. Unless noted, the call rests on the fitted dose curve; in most records, active means well fitted curve in the direction sought with a large enough effect; inconclusive means small, poorly fitted or top-dose-only effect, or another doubt; inactive means no such curve, though single readings can be large; an effect the other way counts as inactive or inconclusive.
# Columns and labels:
# [1] = target: Cytochrome P450 2C9 (Homo sapiens) (UniProt P11712); assay: Cytochrome P450 family 2 subfamily C member 9 (CYP2C9) small molecule antagonists: luciferase biochemical (cell-free) qHTS assay (AID 1645842; active means well fitted curve in the direction sought with a large enough effect in the repeat runs; an effect the other way counts as inactive or inconclusive; further: nearly all actives have a fitted effect of over 55% in size; on activity change, negative = inhibition: series mostly up to about 57 µM)
# Procedure, shortened: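 P450-Glo CYP2C9 system: proluciferin substrate with enzyme in mix containing 0.4% BSA, 10 min at room temperature, then NADPH regeneration solution added and incubated 1 h at 37C. Detection reagent stopped reaction; luminescence read after 20 min as RLU.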
# [2] = Primary qHTS for inhibitors of nuclear receptor binding SET domain protein 2 (NSD2) in an isogenic RCH-ACV NSD2 p.E1099K mutant (9B) (AID 1645876); further: nearly all actives have a fitted effect of over 70% in size
# [3] = Primary qHTS for inhibitors of nuclear receptor binding SET domain protein 2 (NSD2) in an RCH-ACV wild type WT cells (2C) (AID 1645877); further: nearly all actives have a fitted effect of over 70% in size
# On the % scale 0 is the no-effect control and ±100 the full control effect; potency means the concentration at half of the fitted maximal effect.
# Sequence of Cytochrome P450 2C9 (Homo sapiens) (P11712 whole entry, looked up): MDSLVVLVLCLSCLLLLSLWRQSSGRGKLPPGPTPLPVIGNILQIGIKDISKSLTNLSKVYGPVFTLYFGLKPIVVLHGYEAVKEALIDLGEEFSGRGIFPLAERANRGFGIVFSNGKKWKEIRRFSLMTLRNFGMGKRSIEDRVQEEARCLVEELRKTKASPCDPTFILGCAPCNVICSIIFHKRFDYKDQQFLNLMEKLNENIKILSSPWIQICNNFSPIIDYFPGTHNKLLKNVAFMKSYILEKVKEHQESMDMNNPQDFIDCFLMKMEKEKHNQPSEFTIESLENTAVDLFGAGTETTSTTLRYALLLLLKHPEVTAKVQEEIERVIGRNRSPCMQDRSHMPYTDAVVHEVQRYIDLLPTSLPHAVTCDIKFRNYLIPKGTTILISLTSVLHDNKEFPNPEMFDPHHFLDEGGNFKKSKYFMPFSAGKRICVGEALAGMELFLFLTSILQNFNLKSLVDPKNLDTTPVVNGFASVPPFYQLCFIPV
SMILES,Potency [1],Potency [2],Potency [3],"activity change, negative = inhibition [1]"
O=C(c1ccccn1)N(Cc1cccs1)C1(C(=O)NC2CCCCC2)CCCCC1,9.52 µM (active),inactive,inactive,–
Cc1ccc(NC(=O)C(C)C)cc1C1CCN(Cc2ccc(Oc3ccc(F)c(F)c3)cc2)CC1,9.52 µM (active),12.9 µM (active),9.16 µM (active),–
O=C(NCc1cccs1)c1cc2nc(-c3ccco3)cc(C(F)(F)Cl)n2n1,0.301 µM (active),inactive,inactive,–
CCC(=C(c1ccc(OCCN2CCCC2)cc1)c1ccc(OCCN2CCCC2)cc1)c1ccccc1,–,3.65 µM (active),3.65 µM (active),1.82% [at 11.5 µM]
CC(=O)NC(C)c1cnc(-c2cnc(Oc3ccc(OC(C)C)cc3)s2)s1 (stereo unspecified),9.52 µM (active),10.3 µM (active),8.17 µM (active),–
CCCN1CCC=C(c2cc(-c3ccc(C)cc3)no2)C1,inactive,inactive,inactive,–
CCC(C)CNCC(=O)N1CCc2sccc2C1COc1cccc(C)c1 (stereo unspecified),13.5 µM (active),16.3 µM (active),20.5 µM (active),–
CC(C)(C)Sc1c(CC(C)(C)C(=O)O)n(Cc2ccc(Cl)cc2)c2ccc(OCc3ccc4ccccc4n3)cc12,1.69 µM (active),inactive,inactive,–
COC(=O)c1ccc(N2CCN(C)CC2)c(NC(=O)c2cccc(OC)c2)c1,inactive,inactive,inactive,–
O=C(CCl)Nc1cccc(NC2=NS(=O)(=O)c3ccccc32)c1,15.1 µM (active),9.34 µM (active),6.61 µM (active),–
O=S(=O)(Nc1ccccc1N1CCCCC1)c1ccc(Cl)s1,5.35 µM (active),inactive,inactive,–
Cn1cc(-c2ccc(F)c(C(F)(F)F)c2)nc1C1CCN(c2ncnc3[nH]ncc23)CC1,inactive,inactive,inactive,–
N#Cc1cc(CN2CCC(Nc3ncnc4sc(Cl)cc34)CC2)ccc1F,inactive,14.5 µM (active),20.5 µM (active),–
CCC1C(=O)N(C)c2cnc(Nc3ccc(C(=O)NC4CCN(C)CC4)cc3OC)nc2N1C1CCCC1 (stereo unspecified),2.13 µM (active),0.0073 µM (active),0.0082 µM (active),–
O=C(NCCN1CCOCC1)c1cc2c(Oc3ccc(NC(=O)C4(C(=O)Nc5ccc(F)cc5)CC4)cc3)ccnc2[nH]1,12 µM (active),23 µM (active),12.9 µM (active),–
C[C@@H](NC(=O)c1ccc(C#Cc2cccc(F)c2)cn1)C(C)(C)O,16.9 µM (active),inactive,inactive,–
Cc1cc2occ(CN(C)CCN(C)Cc3cn(-c4cccc(C(F)(F)F)c4)c4ccccc34)c(=O)c2cc1C,21.3 µM (active),7.28 µM (active),7.28 µM (active),–
CC1(C)Oc2ncnc(N)c2N=C1c1ccc(C23CCC(CC(=O)O)(CC2)CC3)cc1,inactive,inactive,inactive,–
CNc1cccc(CCOc2ccc3c(c2)CN(CC(F)(F)F)C(=O)[C@H](CC(=O)O)C3)n1,inactive,inactive,inactive,–
COc1cc(N2CCC(O)CC2)ccc1Nc1nc(Nc2ccccc2S(=O)(=O)C(C)C)c2[nH]cnc2n1,15.1 µM (active),5.78 µM (active),4.09 µM (active),–
CC(C)c1ccccc1OC(=O)NCCc1ccc2ccccc2c1,0.952 µM (active),inactive,inactive,–
COc1ccc(N2CCN(C(=O)c3cc4c(s3)-c3ccccc3S(=O)(=O)C4)CC2)cc1,10.7 µM (active),inactive,inactive,–
COc1cc2ncnc(Nc3ccc(O)c(Br)c3)c2cc1OC,5.35 µM (active),11.6 µM (active) and 10.5 µM (active),13 µM (active) and 14.8 µM (active),–
COc1cc2c(cc1OC(C)C)[C@H](c1ccc(Cl)cc1)N(c1ccc(N(C)CC3CCC(N4CCN(C)C(=O)C4)CC3)cc1)C(=O)C2 (stereo partly specified),6.74 µM (active),1.83 µM (active) and 2.09 µM (active),817 nM (active) and 1.18 µM (active),–
CN(C)CCN(Cc1ccccc1)C(=O)c1cc(-c2ccc(F)cc2)n2nc(C(C)(C)C)cc2n1,16.9 µM (active),3.25 µM (active),2.9 µM (active),–
CCOc1cn(-c2ccc(F)cc2C)nc1C(=O)Nc1ccc(Oc2ccnc3cc(OC)c(OC)cc23)c(F)c1,inactive,4.09 µM (active),4.09 µM (active),–
CCN1CCN(Cc2ccc(C(=O)Nc3ccc(C)c(Oc4ccc5c(c4)CC(=O)N5)c3)cc2C(F)(F)F)CC1,23.9 µM (active),16.3 µM (active),16.3 µM (active),–
